Results reported in PMC4336329 (PLoS ONE, 2015).
Screen size: about 310,000 compounds; about 14,000 (4.5%) showed an effect of 50% or more. Effects have a minus sign here. What follows is part of a selection rich in strong results, with near analogues and random picks from the rest.

Each molecule was assayed against human ether-à-go-go-related gene (hERG) potassium channel (human, UniProt Q12809) (assay: primary screen, population patch clamp on CHO cells stably expressing hERG; higher = less effect of the substance).
human ether-à-go-go-related gene (hERG) potassium channel, sequence (Q12809 whole entry, looked up): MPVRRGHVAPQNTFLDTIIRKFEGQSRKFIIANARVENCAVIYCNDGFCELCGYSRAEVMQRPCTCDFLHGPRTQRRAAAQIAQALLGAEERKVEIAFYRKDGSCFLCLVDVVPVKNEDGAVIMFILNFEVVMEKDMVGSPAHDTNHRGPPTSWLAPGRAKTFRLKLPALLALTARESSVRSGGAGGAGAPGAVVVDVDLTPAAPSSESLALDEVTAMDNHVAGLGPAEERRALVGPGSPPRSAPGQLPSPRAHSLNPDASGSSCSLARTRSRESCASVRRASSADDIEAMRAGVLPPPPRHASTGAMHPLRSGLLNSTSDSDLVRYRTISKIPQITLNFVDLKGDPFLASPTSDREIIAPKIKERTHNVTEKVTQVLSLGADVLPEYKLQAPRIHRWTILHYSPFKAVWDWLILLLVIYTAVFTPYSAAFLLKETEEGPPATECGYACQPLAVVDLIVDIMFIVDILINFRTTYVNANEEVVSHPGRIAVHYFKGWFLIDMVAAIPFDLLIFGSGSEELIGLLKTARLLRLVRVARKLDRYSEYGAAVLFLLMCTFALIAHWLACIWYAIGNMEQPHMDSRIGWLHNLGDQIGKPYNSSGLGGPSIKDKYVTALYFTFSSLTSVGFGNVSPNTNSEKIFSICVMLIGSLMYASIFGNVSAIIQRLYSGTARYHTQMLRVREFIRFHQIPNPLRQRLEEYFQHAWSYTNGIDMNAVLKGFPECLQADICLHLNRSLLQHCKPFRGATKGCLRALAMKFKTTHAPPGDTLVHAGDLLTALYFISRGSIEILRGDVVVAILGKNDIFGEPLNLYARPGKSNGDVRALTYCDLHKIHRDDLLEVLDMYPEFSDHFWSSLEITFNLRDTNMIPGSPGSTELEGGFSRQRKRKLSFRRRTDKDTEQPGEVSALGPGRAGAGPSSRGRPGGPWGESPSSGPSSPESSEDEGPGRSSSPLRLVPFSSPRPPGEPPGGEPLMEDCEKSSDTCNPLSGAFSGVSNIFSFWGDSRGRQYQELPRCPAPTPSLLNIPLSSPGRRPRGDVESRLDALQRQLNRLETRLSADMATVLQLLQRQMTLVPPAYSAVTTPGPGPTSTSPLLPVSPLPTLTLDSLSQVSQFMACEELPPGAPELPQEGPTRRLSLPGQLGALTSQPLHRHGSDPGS
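Also: peak tail current of the secondary pulse compared with the same well before compound.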

Point of comparison: `CCOc1ccc(CCNc2cc(C)nc3ncnn23)cc1OCC`, “hERG current change (%, negative = inhibition) at 10uM” value -5%. Against it:
- CC(C)C(OC(=O)c1ccco1)C(=O)NCc1cccs1 (stereo not drawn) — higher, -0.362%
- CN(C)c1ccc(/C=N/NC(=O)C2CC2c2ccccc2)cc1 (stereo not drawn) — lower, -74.9%
- O=C(N/N=C/c1ccco1)C1CC1c1ccccc1 (stereo not drawn) — higher, -4.18%
- CN(C)c1ccc(/C=N/NC(=O)c2ccccc2)cc1 — higher, 10.9%
- CCOc1ccc(CCNC(=O)CCS(=O)(=O)c2ccc(Br)cc2)cc1OCC — higher, 13.8%
- Cc1cc(NC(=S)N(CCN2CCOCC2)Cc2ccccc2F)ccc1Cl — higher, 24.1%
- COc1cccc(CCC(=O)N2CCC(n3nccc3NC(=O)C3CCOC3)CC2)c1 (stereo not drawn) — higher, 14.9%
- COc1ccc(Nc2nc(N)c(C(=O)c3ccc(OC)cc3)s2)cc1 — lower, -52.7%
- COc1ccc(C(=O)c2sc(Nc3ccccc3)nc2N)cc1 — higher, 18.1%
- COc1ccc(Nc2nc(N)c(C(=O)c3ccc(F)cc3)s2)cc1 — higher, 25.9%
- O=C(Nc1ccc(Cl)cc1F)c1cc(S(=O)(=O)N2CCCCC2)ccc1F — higher, -0.146%
- Cc1ccc(NC(=O)Cn2nnc(C(=O)NCc3ccco3)c2N)c(C)c1 — higher, 3.23%
- C/[N+]([O-])=C\c1coc2ccccc2c1=O — higher, -1.4%
- O=C(CCl)N1CCN2C(=O)c3ccccc3C12c1ccc(Cl)cc1 (stereo not drawn) — higher, -1.56%
- Cc1cc2oc(=O)c(CC(=O)NCCCN(C)C)c(C)c2c2occ(C(C)(C)C)c12 — lower, -69.1%
- COCCCNC(=O)Cc1c(C)c2c(cc(C)c3c(C(C)(C)C)coc32)oc1=O — lower, -32.3%
- Cc1cc2oc(=O)c(CC(=O)NCCCO)c(C)c2c2occ(C(C)(C)C)c12 — lower, -9.35%
- O=C1OC(CO)CN1Cc1ccccc1 (stereo not drawn) — higher, 12.3%
- COc1ccc(-n2cc(-c3ccccc3)c3c(NCCCN4CCOCC4)ncnc32)cc1 — lower, -65%
- COc1ccc(-n2cc(-c3ccccc3)c3c(N4CCOCC4)ncnc32)cc1 — higher, 22.5%
- COc1ccc(-n2cc(-c3ccccc3)c3c(NN4CCOCC4)ncnc32)cc1 — lower, -40.6%
- c1ccc(-c2cn(-c3ccccc3)c3ncnc(NCCCN4CCOCC4)c23)cc1 — lower, -60.6%
- c1ccc(-c2csc3ncnc(NCCCN4CCOCC4)c23)cc1 — lower, -13.2%
- c1ccc(-n2ncc3c(NCCCN4CCOCC4)ncnc32)cc1 — lower, -11%
- COc1nc(-c2ccc(Cl)cc2)nnc1C — higher, 2.25%
- COCCNC(=O)C(c1cccs1)N(CCc1ccccc1)C(=O)Cn1nnc2ccccc21 (stereo not drawn) — higher, 6.51%
- O=C(CSc1nnc(Cn2cnc3ccccc32)o1)c1ccccc1 — lower, -7.21%
- Cc1ccc(N2C(=O)CC(=O)NC2=O)c(C)c1 — higher, 17.2%
- CC(=O)OCCn1c(C)[n+](CCOC(C)=O)c2cc(Cl)c(Cl)cc21.[I-] — higher, 14.7%
- COc1ccc(-c2ccoc2)cc1[C@H]1[C@H]2C=CC[C@@H](C)[C@@H]2C(=O)N1Cc1ccccc1 — higher, 1.85%
- O=C(c1ccco1)N1CCN(Cc2nnc(-c3cccc(Cl)c3)o2)CC1 — lower, -45.9%
- O=C(c1ccco1)N1CCN(Cc2nnc(-c3ccccc3)o2)CC1 — lower, -55.5%
- Cc1ccccc1-c1nnc(CN2CCN(C(=O)c3ccco3)CC2)o1 — lower, -14.2%
- O=C(c1ccco1)N1CCN(Cc2nnc(-c3ccccc3F)o2)CC1 — higher, 9.67%
- CC1CCN(Cc2nnc(-c3cccc(Br)c3)o2)CC1 — higher, -0.585%
- O=C(c1ccco1)N1CCN(Cc2nnc(-c3cccc(Br)c3)o2)CC1 — lower, -62.2%
- O=C(Cn1c(CO)nc2ccccc21)NCCc1ccccc1 — higher, -3.08%
- COc1ccccc1CNC(=O)c1cc(C)nn1-c1ccccc1 — higher, 1.87%
- CCOc1ccccc1NC(=O)Nc1cc(S(=O)(=O)N(C)C)ccc1C — higher, 15%
- C=CCn1c(=N)c(C#N)cc2c(=O)n3ccccc3nc21 — lower, -35.3%
- COCCCNC(=O)c1cc2c(=O)n3cccc(C)c3nc2s1 — higher, 7.44%
- CCOCCCNC(=O)c1cc2c(=O)n3cccc(C)c3nc2s1 — higher, 12.6%
- COCCCNC(=O)c1cc2c(=O)n3cccc(C)c3nc2n(C(C)C)c1=N — lower, -65.5%
- C=CCn1c(=N)c(C(=O)NCCCOC)cc2c(=O)n3ccccc3nc21 — lower, -60.1%
- CCOC(=O)c1c(C)nc2c(C)cccn12 — lower, -6.9%
- C=CCn1c(=N)c(S(=O)(=O)c2ccc(C)c(C)c2)cc2c(=O)n3ccccc3nc21 — higher, 14.3%
- CCn1c(=N)c(C(=O)NCCCOC)cc2c(=O)n3cccc(C)c3nc21 — lower, -61.4%
- C=CCn1c(=N)c(C(=O)OCC)cc2c(=O)n3cccc(C)c3nc21 — lower, -72.9%
- CC(NC(=O)CSc1nc2ccc(N)cc2s1)c1ccccc1 (stereo not drawn) — higher, 32%
- O=c1cccc2n1CC1CC2CN(C(c2ccccc2)c2sc3ncnn3c2O)C1 (stereo not drawn) — higher, 15.1%
- Cc1ccc(S(=O)(=O)N2CCCCC2)cc1NC(=O)c1cc(=O)[nH]c2ccccc12 — lower, -6.61%
- CCCN(CC(=O)Nc1ccccc1C)C(=O)c1ccc(C(=O)c2ccccc2)cc1 — lower, -25.9%
- Cc1onc(-c2ccccc2)c1C(=O)Nc1sc2c(c1C#N)CCC2 — higher, 1.63%
- Cn1c(=O)cc(N2CCCCC2)[nH]c1=O — higher, 9.92%
- CCc1cc(=O)oc2cc3occ(-c4ccc(OC)c(F)c4)c3cc12 — higher, 2%
- CCn1c(NC(=O)c2ccccc2)nc2ccccc21 — higher, 4.47%
- C=CCn1c(=N)c(C(=O)NCCCOC)cc2c(=O)n3cccc(C)c3nc21 — lower, -73.5%
- C=CCn1cc(C(=O)NCCCOC)c(=O)c2cc(S(=O)(=O)N(CC)CC)ccc21 — lower, -30.5%
- C=CCn1c(=N)c(C(=O)NCCCOC)cc2c(=O)n3cc(C)ccc3nc21 — lower, -57.3%
- O/N=C1\CCSc2ccc(F)cc21 — lower, -6.52%
- CC(=O)Nc1ccc(Oc2ccc(NC(C)=O)c(NC(C)=O)c2)cc1 — higher, 1.5%
- Cc1ccc(C)c(N2CCN(CCCNC(=O)Cn3cccc3C(=O)c3ccccc3)CC2)c1 — lower, -87.2%
- Cc1cccc(N2CCN(C(=O)Cn3cccc3C(=O)c3ccccc3)CC2)c1C — lower, -17.2%
- Cc1ccc(CNC(=O)Cn2cccc2C(=O)c2ccccc2C)cc1 — lower, -7.1%
- O=C(Cn1cccc1C(=O)c1ccccc1)NCCN1CCOCC1 — higher, -2.26%
- COc1ccc(CCNC(=O)Cn2cccc2C(=O)c2ccccc2C)cc1OC — lower, -16.3%
- Cc1ccccc1C(=O)c1cccn1CC(=O)NCCN1CCN(c2cccc(C)c2C)CC1 — lower, -69.5%
- Cc1ccc(C)c(N2CCN(C(=O)CCNC(=O)Cn3ccc4ccccc4c3=O)CC2)c1 — higher, -3.39%
- Cc1cccc(N2CCN(C(=O)CCNC(=O)Cn3ccc4ccccc4c3=O)CC2)c1C — lower, -55.5%
- Cc1cccc(N2CCN(C(=O)Cn3ccc4ccccc4c3=O)CC2)c1C — lower, -23.1%
- Cc1ccccc1C(=O)c1cccn1CC(=O)NCCC1=CCCCC1 — higher, 20.5%
- Cc1ccc(C)c(N2CCN(CCCNC(=O)Cn3cccc3C(=O)c3ccccc3C)CC2)c1 — lower, -74%
- Cc1ccc(CNC(=O)Cn2cccc2C(=O)c2ccccc2)cc1 — higher, 1.89%
- Oc1ccccc1N1CCN(C(c2ccccc2)c2ccccc2)CC1 — higher, 12.6%
- COc1ccc(OCCOC(=O)c2ccc(F)c(S(=O)(=O)N3CCOCC3)c2)cc1 — lower, -13.8%
- COc1ccc(NC(=S)NC(=O)/C=C/c2ccco2)cc1 — higher, -4.31%
- O=C(c1ccccc1)c1ccc(N2CCN(C(=O)c3cccc(F)c3F)CC2)c(F)c1 — lower, -37.9%
- Cc1cccc(N2CCN(C(=O)Cn3nc(Cc4ccncc4)c4ccccc4c3=O)CC2)c1C — lower, -61.3%
- O=C(Cn1nc(Cc2ccncc2)c2ccccc2c1=O)N1CCN(C(=O)c2ccco2)CC1 — lower, -26.7%
- O=C(Cn1nc(Cc2ccncc2)c2ccccc2c1=O)N1CCc2ccccc2C1 — lower, -44.4%
- COc1ccc(CN2CCSCC2)c(OC)c1C — higher, 13.5%
- Cc1nn(C)cc1CN1CCC(CO)(CCOc2ccccc2)CC1 — lower, -22.6%
- COc1ccc(CN2CCSCC2)cc1C — higher, 7.71%
- COc1ccc(CN2CCC(CO)(CCOc3ccccc3)CC2)cc1C — lower, -81.8%
- OCC1(CCOc2ccccc2)CCN(CCCn2cccn2)CC1 — lower, -73.1%
- COc1ccc(CN2CCC(CO)(CCOc3ccccc3)CC2)c(OC)c1C — lower, -83.5%
- COc1ccc(CN2CCCN(C)CC2)c(OC)c1C — higher, 11.1%
- Cc1nn(C)c(Cl)c1CN1CCC(CO)(CCOc2ccccc2)CC1 — lower, -54.7%
- CCn1ccnc1CN1CCC(CO)(CCOc2ccccc2)CC1 — lower, -8.02%
